Records with an inconclusive call do not appear. Activity calls are given as the source filed them. Unless noted, calls follow the shape of the dose curve; as a rule, active = well fitted curve in the direction sought with a large enough effect in the repeat runs; inconclusive = weak or mixed curves; inactive = no such curve, though single readings can be large; an effect the other way counts as inactive or inconclusive.
Experiments:
[1] = A CellTox Green Cytotoxicity Assay to monitor cytotoxicity in HepG2 cells - 8 hour (AID 1224890); also: nearly all actives have a fitted effect of over 45% in size; also: potency is read from the fitted curve at half-maximal effect
How it was run: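 Using 1536-well format, dye-containing HepG2 suspension was seeded, allowed 5 h at 37 C/5% CO2, dosed by pintool with compounds, positive and negative controls, and imaged for fluorescence across 40 h.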

[2] = molecular target: Estrogen receptor (Homo sapiens) (UniProt P03372); assay: qHTS assay to identify small molecule antagonists of the estrogen receptor alpha (ER-alpha) signaling pathway using the BG1 cell line in the presence of 0.1 nM 17-beta-estradiol (AID 1259244); also: nearly all actives have a fitted effect of over 50% in size; also: potency is read from the fitted curve at half-maximal effect
Sequence of Estrogen receptor (Homo sapiens) (P03372 whole entry, looked up): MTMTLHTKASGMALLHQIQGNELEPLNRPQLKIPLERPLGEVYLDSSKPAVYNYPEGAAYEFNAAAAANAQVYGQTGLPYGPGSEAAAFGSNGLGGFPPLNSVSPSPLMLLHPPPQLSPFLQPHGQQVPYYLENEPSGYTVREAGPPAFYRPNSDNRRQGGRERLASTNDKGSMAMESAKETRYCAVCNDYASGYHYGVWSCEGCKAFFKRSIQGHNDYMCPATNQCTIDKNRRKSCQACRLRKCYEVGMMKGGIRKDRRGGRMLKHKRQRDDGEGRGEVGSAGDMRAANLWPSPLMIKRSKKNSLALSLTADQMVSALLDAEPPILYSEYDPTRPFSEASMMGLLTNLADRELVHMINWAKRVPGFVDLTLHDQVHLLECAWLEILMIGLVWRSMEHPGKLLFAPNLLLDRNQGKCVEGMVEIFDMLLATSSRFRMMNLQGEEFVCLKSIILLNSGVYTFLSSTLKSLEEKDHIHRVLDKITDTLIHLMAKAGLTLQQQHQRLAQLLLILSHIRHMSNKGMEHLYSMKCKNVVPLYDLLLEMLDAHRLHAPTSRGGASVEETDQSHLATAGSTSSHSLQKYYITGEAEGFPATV
How it was run: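 Estradiol at 0.1 nM (final) stimulates the endogenous ER-alpha of VM7Luc4E2 cells carrying an ERE-driven luciferase; compounds are co-incubated 22 h at 37C and luciferase output quantified by luminescence.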

[3] = qHTS assay to identify small molecule phospholipidosis (PLD) inducers (AID 1259344; active = well fitted curve in the direction sought with a large enough effect; an effect the other way counts as inactive or inconclusive; also: potency is read from the fitted curve at half-maximal effect)
How it was run: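 Quantitative HTS in HepG2: compound plus LipidTOX Red dye for 24 h, paraformaldehyde fixation with Hoechst 33342, widefield high-content imaging; amiodarone as positive and DMSO as negative control.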

[4] = qHTS assay to identify small molecule HDAC inhibitors (AID 1259364); also: potency is read from the fitted curve at half-maximal effect;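 also: wild-type HCT-116 cells with endogenous class I/II HDAC activity; nearly all actives have a fitted effect of over 45% in size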
How it was run: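 Read-out: luminescence of HDAC-Glo I/II reagent, 30 min RT, reflecting class I/II deacetylase activity in whole HCT-116 cells pre-exposed 2 h to DMSO-dissolved compounds.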

[5] = qHTS assay to identify small molecule HDAC inhibitors - cell viability counter screen (AID 1259365); also: series mostly up to about 92 µM; nearly all actives have a fitted effect of over 50% in size
How it was run: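 Cytotoxicity was gauged in wild-type HCT-116 cells after a brief 2hr treatment with DMSO-dissolved compounds at 37C and 5% CO2, using CellTiter-Glo luminescence developed for 30min at room temperature.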

[6] = qHTS assay to identify small molecule agonists of the sonic hedgehog signaling (Shh) pathway - cell viability counter screen (AID 1259366); also: nearly all actives have a fitted effect of over 50% in size; also: potency is read from the fitted curve at half-maximal effect
How it was run: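 Stable Gli1-Luc NIH/3T3 clone, 2,000 cells/well. Compound exposure 24hr at 37C. Read-out: CellTiter-Fluor fluorescence.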

[7] = qHTS assay to identify small molecule antagonists of the sonic hedgehog signaling (Shh) pathway - cell viability counter screen (AID 1259367); also: nearly all actives have a fitted effect of over 55% in size; also: potency is read from the fitted curve at half-maximal effect
How it was run: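 Seed 3T3 Gli1-Luc cells at 2,000 per well; incubate 4 hr; add compound in DMSO, then conditioned medium; incubate at 37C with 5% CO2; add CellTiter-Fluor after 23 hr; read fluorescence 1 hr later.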

[8] = qHTS assay to identify small molecule agonists of the sonic hedgehog signaling (Shh) pathway (AID 1259368; calls by dose curve;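 also: NIH/3T3-derived 3T3Gli1-Luc cells carrying a stable Gli1-driven firefly luciferase reporter; series mostly up to about 92 µM; nearly all actives have a fitted effect of over 15% in size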)
How it was run: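 A Gli1 transcriptional response element controlled firefly luciferase in 3T3Gli1-Luc cells. Compounds and a positive control were added 4 hr after plating, and cells were incubated a further 24 hr at 37 C before luminescence detection.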

[9] = qHTS assay to identify small molecule antagonists of the sonic hedgehog signaling (Shh) pathway (AID 1259369; calls by dose curve; also: nearly all actives have a fitted effect of over 45% in size; also: potency is read from the fitted curve at half-maximal effect)
How it was run: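 For antagonist detection, the reporter line received test compounds together with conditioned medium, incubated 24hr at 37 C, 5% CO2, then luminescence was recorded following 30min room-temperature luciferase reagent incubation.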

[10] = qHTS assay to identify small molecule agonists of the androgen receptor (AR) signaling pathway in the presence of an antagonist - cell viability counter screen (AID 1259379); also: nearly all actives have a fitted effect of over 25% in size; also: potency is read from the fitted curve at half-maximal effect
How it was run: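 Seed MDA-kb2 at 3,000 cells/well; incubate 5 hr, 37C, 0% CO2. Add nilutamide to 3.0uM final, then pin compounds at 15 concentrations. Incubate 16 hr. Add CellTiter-Fluor at 15 hr, read fluorescence after 1 hr.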

[11] = qHTS assay to identify small molecule agonists of the estrogen receptor beta (ER-beta) signaling pathway - cell viability counter screen (AID 1259380); also: nearly all actives have a fitted effect of over 30% in size; also: potency is read from the fitted curve at half-maximal effect
How it was run: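 CellTiter-Glo read, 30 min RT, same wells as bla assay; cells ER-beta-UAS-bla HEK293T; 16 hr compound, 37C; medium 2% charcoal-stripped FBS.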

[12] = qHTS assay to identify small molecule antagonists of the estrogen receptor beta (ER-beta) signaling pathway - cell viability counter screen (AID 1259382); also: nearly all actives have a fitted effect of over 55% in size; also: potency is read from the fitted curve at half-maximal effect
How it was run: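 In this multiplexed counter screen, cells were seeded at 2,000 per well in medium with 2% charcoal-stripped FBS and incubated 6 hr before compound and 1nM final E2 were added. Sixteen hours later, ATP-based luminescence reported viability.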

[13] = molecular target: Estrogen receptor (Homo sapiens) (UniProt P03372); assay: qHTS assay to identify small molecule agonists of the estrogen receptor alpha (ER-alpha) signaling pathway in the presence of an antagonist (AID 1259383; calls by dose curve; also: top concentration of the series differs between compounds; nearly all actives have a fitted effect of over 15% in size)
How it was run: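 Stably transfected VM7Luc4E2 reporter cells, kept 5 days in charcoal-stripped serum, received ICI-182,780 at 10.0nM final before compound addition. Following 22hr incubation at 37C and 5% CO2, luciferase signal was read by luminescence.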

[14] = qHTS assay to identify small molecule agonists or antagonists of the thyroid stimulating hormone receptor (TSHR) signaling pathway - wild type cell line counter screen (AID 1259384; calls by dose curve)
How it was run: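 Wild-type Hek293 cells, 800/well, 18 h at 37C, then compound with Ro20-1724 for 30 min RT. cAMP by HTRF (cAMP-d2/anti-cAMP cryptate), 1 h RT, fluorescence read. 15 concentrations, triplicates.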

[15] = qHTS assay to identify small molecule antagonists of the estrogen receptor alpha (ER-alpha) signaling pathway using the BG1 cell line in the presence of 0.1 nM 17-beta-estradiol - cell viability counter screen (AID 1259241); also: nearly all actives have a fitted effect of over 40% in size
How it was run: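 Viability in VM7Luc4E2 cells after 22 hr compound exposure under 0.1 nM 17beta-estradiol stimulation, by CellTiter-Fluor.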

[16] = molecular target: Estrogen receptor beta (Homo sapiens) (UniProt Q92731); assay: qHTS assay to identify small molecule agonists of the estrogen receptor beta (ER-beta) signaling pathway (AID 1259377; active = well fitted activation curve with a large enough effect in the signal ratio in the repeat runs, not every such curve was filed as active; the % refers to the signal ratio)
Sequence of Estrogen receptor beta (Homo sapiens) (Q92731 whole entry, looked up): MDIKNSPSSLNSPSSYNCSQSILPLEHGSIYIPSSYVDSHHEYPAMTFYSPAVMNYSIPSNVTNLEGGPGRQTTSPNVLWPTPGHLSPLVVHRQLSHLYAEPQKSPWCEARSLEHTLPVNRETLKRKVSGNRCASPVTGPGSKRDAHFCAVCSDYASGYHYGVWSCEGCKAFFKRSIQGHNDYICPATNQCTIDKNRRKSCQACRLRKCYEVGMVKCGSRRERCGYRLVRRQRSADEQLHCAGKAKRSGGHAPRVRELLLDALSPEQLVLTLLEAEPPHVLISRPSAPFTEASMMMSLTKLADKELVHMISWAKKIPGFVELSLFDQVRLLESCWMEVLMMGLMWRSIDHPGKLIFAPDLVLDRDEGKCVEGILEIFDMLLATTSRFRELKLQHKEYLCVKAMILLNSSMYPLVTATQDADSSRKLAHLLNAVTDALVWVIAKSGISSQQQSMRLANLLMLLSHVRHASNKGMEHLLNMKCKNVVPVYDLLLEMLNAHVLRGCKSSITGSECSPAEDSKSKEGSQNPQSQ
How it was run: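 Measured by fluorescence intensity from a B/G FRET beta-lactamase substrate (2 h, room temperature) in ER-beta-UAS-bla HEK293T cells treated with DMSO-dissolved compounds for 16 hr at 37C and 5% CO2.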

[17] = qHTS assay to identify small molecule antagonists of the androgen receptor (AR) signaling pathway using the MDA cell line in the presence of 0.5 nM R1881 - cell viability counter screen (AID 1259242); also: nearly all actives have a fitted effect of over 45% in size
How it was run: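 Viability of MDA-kb2 cells was multiplexed with the luciferase AR readout; after 16 hr with compounds and R1881 at 0.5 nM final, CellTiter-Fluor fluorescence was recorded.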

[18] = molecular target: Androgen receptor (Homo sapiens) (UniProt P10275); assay: qHTS assay to identify small molecule antagonists of the androgen receptor (AR) signaling pathway using the MDA cell line in the presence of 0.5 nM R1881 (AID 1259243); also: nearly all actives have a fitted effect of over 50% in size; also: potency is read from the fitted curve at half-maximal effect
Sequence of Androgen receptor (Homo sapiens) (P10275 whole entry, looked up): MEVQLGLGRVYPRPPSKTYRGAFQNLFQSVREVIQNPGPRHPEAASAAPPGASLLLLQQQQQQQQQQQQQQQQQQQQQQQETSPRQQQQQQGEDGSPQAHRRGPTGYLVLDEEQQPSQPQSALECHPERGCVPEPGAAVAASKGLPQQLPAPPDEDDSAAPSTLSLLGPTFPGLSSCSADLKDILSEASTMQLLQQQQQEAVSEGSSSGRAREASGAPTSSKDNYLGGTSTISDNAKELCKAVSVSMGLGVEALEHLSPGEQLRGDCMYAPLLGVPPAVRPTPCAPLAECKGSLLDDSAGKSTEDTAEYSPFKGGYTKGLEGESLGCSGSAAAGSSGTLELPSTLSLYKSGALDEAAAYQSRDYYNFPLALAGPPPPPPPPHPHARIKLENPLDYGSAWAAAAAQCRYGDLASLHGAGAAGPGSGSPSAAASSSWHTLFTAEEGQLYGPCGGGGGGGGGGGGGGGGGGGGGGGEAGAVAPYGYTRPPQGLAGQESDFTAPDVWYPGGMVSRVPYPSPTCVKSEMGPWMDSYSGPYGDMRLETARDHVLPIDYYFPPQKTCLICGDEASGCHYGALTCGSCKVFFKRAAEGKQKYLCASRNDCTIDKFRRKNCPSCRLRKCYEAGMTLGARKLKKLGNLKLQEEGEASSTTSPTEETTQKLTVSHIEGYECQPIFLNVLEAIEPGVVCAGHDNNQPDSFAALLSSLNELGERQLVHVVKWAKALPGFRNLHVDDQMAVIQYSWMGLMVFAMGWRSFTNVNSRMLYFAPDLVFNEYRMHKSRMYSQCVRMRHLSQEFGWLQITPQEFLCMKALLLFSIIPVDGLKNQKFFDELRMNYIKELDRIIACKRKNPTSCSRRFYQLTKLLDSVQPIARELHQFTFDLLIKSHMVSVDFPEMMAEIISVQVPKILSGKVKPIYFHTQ
How it was run: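 Reporter cells cultured without CO2 receive test chemicals, then 0.5 nM R1881 final; after 16 hr at 37C, ONE-Glo is added and light output recorded.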

[19] = molecular target: Androgen receptor (Homo sapiens) (UniProt P10275); assay: qHTS assay to identify small molecule agonists of the androgen receptor (AR) signaling pathway in the presence of an antagonist (AID 1259381; calls by dose curve; also: nearly all actives have a fitted effect of over 15% in size)
How it was run: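 Test compounds at 15 concentrations were incubated for 16hr with MDA-kb2 reporter cells in presence of 3.0uM nilutamide (final). Signal: ONE-Glo luciferase luminescence.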

[20] = molecular target: Estrogen receptor beta (Homo sapiens) (UniProt Q92731); assay: qHTS assay to identify small molecule antagonists of the estrogen receptor beta (ER-beta) signaling pathway (AID 1259378; active = well fitted inhibition curve with a large enough effect in the signal ratio in the repeat runs, not every such curve was filed as active; the % refers to the signal ratio; also: potency is read from the fitted curve at half-maximal effect)
How it was run: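 ER-beta-UAS-bla HEK293T cells in 2% charcoal-stripped FBS medium treated with compound plus 1nM final 17-beta-estradiol for 16 hr at 37C. Beta-lactamase reporter read by FRET substrate fluorescence after 2 hours at room temperature.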

Measured: Potency

COc1cc(NC(C)CCCN)c2ncccc2c1 (stereo unspecified)
not listed: [15] | [16] | [17] | [18] | [19] | [20]
inactive: all other assays above

CCSC(=O)N(CC)CC
not listed: [3] | [17] | [18] | [19] | [20]
inactive: all other assays above

CCCCCCCCCCCSCC(=O)O
active: [2] 54.5 µM | [11] 27.3 µM | [12] 24.3 µM
not listed: [3] | [9] | [16] | [17] | [18] | [19] | [20]
inactive: all other assays above

Nc1ccn([C@H]2CS[C@@H](CO)O2)c(=O)n1
not listed: [2] | [13] | [17] | [18] | [19] | [20]
inactive: all other assays above

Cc1cn([C@H]2C[C@H](F)[C@@H](CO)O2)c(=O)[nH]c1=O
not listed: [1] | [7] | [20]
inactive: all other assays above

O=C(Oc1ccccc1)c1ccc2ccccc2c1O
active: [4] 9.69 µM
not listed: [1] | [3] | [7] | [13] | [16] | [20]
inactive: all other assays above

CCCCCCCCCCCC(=O)OCC(O)CO (stereo unspecified)
inactive: [1] | [15] | [2] | [3] | [4] | [5] | [8] | [9] | [16] | [10] | [13]

CC[C@H]1OC(=O)[C@H](C)[C@@H](O[C@H]2C[C@@](C)(OC)[C@@H](O)[C@H](C)O2)[C@H](C)[C@@H](O[C@@H]2O[C@H](C)C[C@H](N(C)C)[C@H]2O)[C@](C)(O)C[C@@H](C)CN(C)[C@H](C)[C@@H](O)[C@]1(C)O
not listed: [3] | [6] | [9] | [12] | [17] | [18] | [19]
inactive: all other assays above

O=C(O)c1ccc(O)cc1O
not listed: [2] | [3] | [7] | [12] | [13] | [17] | [18] | [19]
inactive: all other assays above

CC[C@H]1OC(=O)[C@H](C)[C@@H](O[C@H]2C[C@@](C)(OC)[C@@H](O)[C@H](C)O2)[C@H](C)[C@@H](O[C@@H]2O[C@H](C)C[C@H](N(C)C)[C@H]2O)[C@](C)(O)C[C@@H](C)C(=O)[C@H](C)[C@@H](O)[C@]1(C)O
not listed: [2] | [6] | [13] | [15] | [16] | [18] | [19]
inactive: all other assays above

CCN(CC)C(=O)/C(C#N)=C/c1cc(O)c(O)c([N+](=O)[O-])c1
active: [18] 23.7 µM | [10] 23.7 µM
not listed: [4] | [7] | [15] | [17] | [20]
inactive: all other assays above

O[C@@H](CNC[C@H](O)[C@H]1CCc2cc(F)ccc2O1)[C@@H]1CCc2cc(F)ccc2O1
active: [1] 23.9 µM | [3] 3.55 µM | [6] 29.8 µM | [7] 29.8 µM | [9] 13.3 µM | [20] 8.41 µM | [11] 11.9 µM | [12] 21.1 µM
inactive: [15] | [4] | [5] | [8] | [16] | [13] | [14]

Cc1ccc(Nc2c(F)cccc2Cl)c(CC(=O)O)c1
active: [11] 26.6 µM
not listed: [6] | [12] | [16] | [17] | [18] | [19] | [20]
inactive: all other assays above

CC(CN(CCN(CC(C)OCCO)CC(C)OCCO)CC(C)OCCO)OCCO (stereo unspecified)
active: [10] 33.1 µM
inactive: [1] | [15] | [4] | [5] | [6] | [8] | [9] | [11] | [12] | [14]

[Cl][Nd]([Cl])[Cl]
not listed: [3] | [6] | [7] | [17] | [18] | [19]
inactive: all other assays above

COc1cc(OC)c2ccc(=O)oc2c1
not listed: [1] | [3] | [9] | [16]
inactive: all other assays above

CNS(=O)(=O)c1cc(C(=O)N2CCC(CCN3C4CCC3CC(n3c(C)nc5ccccc53)C4)(c3cccc(F)c3)CC2)c(Cl)cc1F (stereo unspecified)
active: [18] 24.3 µM | [9] 15.4 µM | [11] 5.45 µM | [12] 7.7 µM
inactive: [15] | [17] | [4] | [5] | [8] | [19] | [14]

Reference: PubChem BioAssay (Tox21)
